Data from PubChem BioAssay AID1259415 (National Center for Advancing Translational Sciences (NCATS), 2018).
In all, about 410,000 compounds went through this assay and about 18,000 (4.4%) were called active. Inconclusive results (about 7%) are left out. The entries come from a sample that favours actives as a whole. A number with no mark means an inactive call. Rule as the data show it: active = activity change below about -60%; inconclusive = no clear call, values can overlap the other calls; inactive = above about -39%.
% is scaled to controls: 0 for no effect and ±100 for the full control effect.

Test: qHTS Assay for inhibitors of the human cytomegalovirus (HCMV)
Details: HFF cells, HCMV-luciferase reporter, 72 h; at 57.5 µM; hits give low values
In short: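 HFF cells seeded 16 h at 37C, treated with compounds, infected with luciferase-reporter HCMV at MOI 1 PFU/cell; luciferase read at 72 h post infection, normalized to buffer-only and Salinomycin controls.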
In the case of `O=c1cc(CSc2ccccn2)nc(N2CCN(c3ccccc3)CC2)[nH]1`, the activity change, negative = inhibition is reported as 15.5%.
With `CS(=O)(=O)c1ccccc1C(=O)Nc1ccc2sccc2c1` the activity change, negative = inhibition was 22.5%.
`COC(=O)c1ccc(CSc2nnc(NC(C)C)s2)cc1` showed an activity change, negative = inhibition of -2.57%.
With `O=C(Nc1ccc2c(c1)OCCO2)c1ccc(Cl)c(S(=O)(=O)N2CCCCC2)c1` the activity change, negative = inhibition was -72.6% (active).
`CCCOc1cccc(C(=O)NCCCNC(=O)c2cccnc2)c1` showed an activity change, negative = inhibition of -8.85%.
In the case of `O=C(c1ccc(Br)cc1)N(Cc1cccs1)c1ccc(F)cc1`, the activity change, negative = inhibition is reported as -5.5%.
With `Fc1ccc(CSc2nnc(-c3cc4c(s3)-c3ccccc3CC4)o2)cc1` the activity change, negative = inhibition was 20.4%.
For `COc1ccc2cc(-c3nc(Cl)c4c5c(sc4n3)CC(C)CC5)c(=O)oc2c1` (centres undefined), the activity change, negative = inhibition was -12.7%.
In the case of `COc1ccc(S(=O)(=O)N2CCN(c3ncnc4c(-c5ccccc5)nsc34)CC2)cc1`, the activity change, negative = inhibition is reported as 3.62%.
For `Cc1ccc(/C=N/NC(=S)NC2CCCCC2)o1`, the activity change, negative = inhibition was -8.71%.
For `S=C(NCC1COc2ccccc2O1)Nc1ccc(Br)cc1` (centres undefined), the activity change, negative = inhibition was -67.8% (active).
In the case of `COc1ccc(C(C(=O)NC2CCCCC2)N(C(=O)CCl)c2ccccc2Cl)cc1` (centres undefined), the activity change, negative = inhibition is reported as -97.5% (active).
With `Cn1c(SCC(=O)N2CCCc3ccccc32)nc2ccccc2c1=O` the activity change, negative = inhibition was -79.6% (active).
For `Cc1ccc(-c2csc(NC(=O)C3=COCCO3)n2)cc1C`, the activity change, negative = inhibition was -61.5% (active).
`COc1ccc(CCNC(=O)Cn2c(=O)cc(C(F)(F)F)c3c(C)nn(C)c32)c(OC)c1` showed an activity change, negative = inhibition of 21.9%.
`CCCSc1ncc(Cl)c(C(=O)Nc2c(C(=O)Nc3ccccc3)oc3ccccc23)n1` gave an activity change, negative = inhibition of -20.1%.
For `Cn1ccc(=Nc2ccc(NC(=O)c3ccc(N=c4ccn(C)c5ccc([N+](=O)[O-])cc45)cc3)cc2)cc1`, the activity change, negative = inhibition was -96.1% (active).
Compound `Cc1ccc(C)c(N2CCN(C(=O)Cn3ncc4c(=O)oc5ccc(C)cc5c43)CC2)c1` has an activity change, negative = inhibition of 4.14%.
In the case of `Cc1ccc(C(=O)COC(=O)C(Cc2c[nH]c3ccccc23)NC(=O)c2ccc(Br)cc2)cc1` (centres undefined), the activity change, negative = inhibition is reported as 0%.
For `CCOC(=O)c1cc(-c2ccccc2)n(-c2cccc(C(=O)Nc3cc(OC)cc(OC)c3)c2)c1C`, the activity change, negative = inhibition was 0%.
`CC(=O)Nc1ccc(Nc2nc3c(S(=O)(=O)c4ccc(C)c(C)c4)nnn3c3ccccc23)cc1` gave an activity change, negative = inhibition of -35.4%.
With `CCCCNc1ccc(-c2nc(-c3ccncc3)no2)cc1[N+](=O)[O-]` the activity change, negative = inhibition was 14.6%.
`Cc1ccc(C(CNC(=O)Nc2ccccc2)N2CCN(C)CC2)cc1` (centres undefined) gave an activity change, negative = inhibition of -29.6%.
`CC(C)C(C)(C#N)NC(=O)CSc1nncn1-c1ccccc1` (centres undefined) gave an activity change, negative = inhibition of -23%.
Work on `CC(C)=C1N(S(=O)(=O)C(F)(F)F)CCC12CN(C)c1ccccc12` (centres undefined) yielded an activity change, negative = inhibition of -18.4%.
Compound `CCOC(=O)c1ccc(NC(=O)C2CC(=O)N(c3ccc(C(C)C)cc3)C2)cc1` (centres undefined) has an activity change, negative = inhibition of 46.5%.
With `CCCN1C(=O)COCc2cc(-c3cccc(CO)c3)ccc21` the activity change, negative = inhibition was 6.92%.
For `COc1ccc(-n2c(C)nc3c(cnn3-c3ccc(F)cc3)c2=O)cc1`, the activity change, negative = inhibition was -33.7%.
For `CCn1cc(C(=O)OCC(=O)Nc2cc(C)cc(C)c2)c(=O)c2ccc(C)nc21`, the activity change, negative = inhibition was -39.2%.
For `Cc1cc(C)nc(NC(=O)Nc2ccccc2C(F)(F)F)n1`, the activity change, negative = inhibition was -62.1% (active).
Work on `COc1ccc(S(=O)(=O)N2CCN(CC(=O)NCC3(N4CCOCC4)CCCCC3)CC2)cc1` yielded an activity change, negative = inhibition of -36.1%.
For `O=C1c2cccc3c([N+](=O)[O-])ccc(c23)C(=O)N1CC1CCCO1` (centres undefined), the activity change, negative = inhibition was -82.1% (active).
With `CC(=O)Nc1c2c(nn1-c1ccc(C)cc1C)CS(=O)C2` (centres undefined) the activity change, negative = inhibition was 0%.
With `CCN(CC(=O)Nc1c(F)cccc1F)C(=O)CN1c2cccc3cccc(c23)S1(=O)=O` the activity change, negative = inhibition was -81.2% (active).
`CSc1ccc(CCNC(=O)c2cc(C)nc3c2c(C)nn3-c2cccc(F)c2)cc1` gave an activity change, negative = inhibition of 30.7%.
Work on `CC(=O)Nc1ccccc1OC(=O)N1CCOCC1` yielded an activity change, negative = inhibition of -15.8%.
Work on `Cc1ccc(NC(=O)N2c3ccccc3SC2c2ccco2)c(C)c1` (centres undefined) yielded an activity change, negative = inhibition of -32.4%.
`CN(C)Cc1c(C(=O)N/N=C/c2ccccc2OCc2ccc(F)cc2)nnn1-c1nonc1N` showed an activity change, negative = inhibition of -6.09%.
Work on `COc1ccc(-c2nc3c(c(SCC(=O)Nc4ccc(C(=O)O)cc4)n2)Cc2ccccc2O3)cc1` yielded an activity change, negative = inhibition of 42.3%.
`COC(=O)c1c(C)oc(C)c1S(=O)(=O)NCc1ccc(Cl)cc1` gave an activity change, negative = inhibition of -3.12%.
With `CC1(C)CN(CCc2ccccc2)C(=O)[C@H]1CC(=O)Nc1ccc(Br)cc1` the activity change, negative = inhibition was 8.25%.
`CC(Sc1oc(-c2ccco2)nc1S(=O)(=O)c1ccc(Br)cc1)c1ccccc1` (centres undefined) gave an activity change, negative = inhibition of 0.136%.
With `O=C1Nc2cc(Cl)c(Cl)cc2N(O)N1c1ccccc1Cl` the activity change, negative = inhibition was -10%.
In the case of `Cc1ccc2nc(C)c3c(c2c1)N(c1ccccc1)CC3`, the activity change, negative = inhibition is reported as -71.1% (active).
`O=C(CSc1ncc(CO)n1Cc1ccc(F)cc1)NCc1ccco1` showed an activity change, negative = inhibition of -7.64%.
For `COc1cc(OC)c(C(=O)NNC(=O)c2ccccc2-n2cccc2)cc1OC`, the activity change, negative = inhibition was -25.6%.
Compound `CC(C)Cn1c(-c2ccc(S(=O)(=O)N3CCOCC3)cc2)csc1=Nc1cc(Cl)ccc1Cl` has an activity change, negative = inhibition of 0.205%.
In the case of `O=C(CSc1ccccn1)N1CCN(S(=O)(=O)c2ccc(Cl)cc2)CC1`, the activity change, negative = inhibition is reported as -33.6%.
`COC(=O)CCCCCN1C(=O)NC(c2ccc(-c3ccccc3)cc2)C(C(=O)OCc2ccccc2)=C1C` (centres undefined) gave an activity change, negative = inhibition of 19.6%.
For `O=C(OC12CC3CC(CC(C3)C1)C2)c1ccc(NCc2cc(O)ccc2O)cc1`, the activity change, negative = inhibition was -100% (active).
For `Cc1cccc(-n2c(C)cc(/C=N\NC(=O)c3cccs3)c2C)c1`, the activity change, negative = inhibition was -61.8% (active).
`COc1ccc(CNC(=O)C2=Cc3cccc(OC)c3OC2)cc1OC` showed an activity change, negative = inhibition of -2.4%.
With `CCc1ccc(N(CC(=O)Nc2sc3c(c2C(=O)OC)CCCC3)S(C)(=O)=O)cc1` the activity change, negative = inhibition was 40.2%.
Work on `CCOC(=O)c1cc2c(=O)n3ccccc3nc2n(CC2CCCO2)c1=NC(=O)c1ccc(C(C)(C)C)cc1` (centres undefined) yielded an activity change, negative = inhibition of 23.6%.
Work on `CN(C)S(=O)(=O)c1cc(C(=O)N2CCC(C(=O)O)(c3ccccc3)CC2)ccc1Cl` yielded an activity change, negative = inhibition of 14.8%.
In the case of `CC(C)(C)c1ccc(C(CC(=O)O)NS(=O)(=O)Cc2ccccc2)cc1` (centres undefined), the activity change, negative = inhibition is reported as 30.5%.
`Cc1ccn2c(Nc3ccc4c(c3)OCCO4)c(-c3ccc(C)s3)nc2c1` showed an activity change, negative = inhibition of 10.7%.
Work on `Cc1ccc(CN(C(=O)c2ccccc2[N+](=O)[O-])c2ccccn2)cc1` yielded an activity change, negative = inhibition of 3.28%.
`OCCN1CCN(c2ncnc3c2ncn3[C@H]2CN(Cc3ccco3)C[C@@H](CO)O2)CC1` gave an activity change, negative = inhibition of -21.8%.
In the case of `Cc1ccc(CCNC(=O)c2ccc(CS(=O)(=O)Cc3cccc(C)c3)o2)cc1`, the activity change, negative = inhibition is reported as -17.4%.
`O=C1OCC2=C1C(c1ccc(Cl)cc1)c1cc3c(cc1O2)OCO3` (centres undefined) gave an activity change, negative = inhibition of 37.6%.
Compound `CCOC(=O)c1ccc(N2C(=O)c3[nH]nc(-c4ccccc4)c3C2c2ccc(C(C)C)cc2)cc1` (centres undefined) has an activity change, negative = inhibition of -27.7%.
Work on `CC(C)Nc1ncnc2c1nnn2Cc1ccccc1` yielded an activity change, negative = inhibition of 45.3%.
For `CN(C)c1cccc(C(=O)Nc2nc3ccc(S(=O)(=O)NC(C)(C)C)cc3s2)c1`, the activity change, negative = inhibition was -29.3%.
In the case of `Cc1nnc2n1N=C(c1ccc3c(c1)NC(=O)CO3)CS2`, the activity change, negative = inhibition is reported as 58.6%.
With `CN(CC(=O)Nc1ccc(C(N)=O)cc1)S(=O)(=O)c1ccc2c(c1)OCCO2` the activity change, negative = inhibition was 21.6%.
Compound `CCCCn1c(=O)c2oc3ccccc3c2n(CC(=O)Nc2ccccc2OC)c1=O` has an activity change, negative = inhibition of 17%.
Compound `O=C(CSc1nccn1Cc1ccc(Cl)cc1)NCc1ccccc1` has an activity change, negative = inhibition of -18.2%.
In the case of `COc1ccc(NS(=O)(=O)c2ccc(NC(C)=O)cc2)cc1OC`, the activity change, negative = inhibition is reported as -79.8% (active).
With `Cc1nc(Nc2ccc3c(c2)OCCO3)c2nnn(Cc3ccccc3Cl)c2n1` the activity change, negative = inhibition was -91.8% (active).
With `Nc1nonc1-n1nnc(C(=O)N/N=C/c2cc(Br)ccc2O)c1CSC1=NCCS1` the activity change, negative = inhibition was -103% (active).
`CCN1CCN(Cc2c(O)ccc3oc(C)c(C(=O)Nc4ccc(C)cc4C)c23)CC1` showed an activity change, negative = inhibition of -4.07%.
In the case of `N#Cc1ccc(CSc2nnc3ccccn23)cc1`, the activity change, negative = inhibition is reported as -25.8%.
With `Cc1ccc(C(O)P(=O)(OC(C)C)c2ccc(N(C)C)cc2)cc1` (centres undefined) the activity change, negative = inhibition was 15.1%.
Work on `COc1ccccc1NC(=O)c1cc(C2CC2)nc2c1c(C)nn2-c1ccc(C)cc1` yielded an activity change, negative = inhibition of 16.5%.
Compound `COc1cc(OC)c(N(C)C(=O)c2cc3c(=O)oc4ccccc4c3s2)cc1Cl` has an activity change, negative = inhibition of -8.12%.
With `O=C(Nc1nnc(C2COc3ccccc3O2)o1)c1ccc(F)cc1` (centres undefined) the activity change, negative = inhibition was -81.3% (active).
For `CCn1cc(CN2CCC(C(=O)Nc3cccc(-c4cccc(Cl)c4)c3)CC2)cn1`, the activity change, negative = inhibition was -97.6% (active).
With `C=CCN1C(=O)C(Cc2ccc(OCC)cc2)SC1=Nc1ccc(C(=O)O)cc1` (centres undefined) the activity change, negative = inhibition was 10.9%.
`COc1ccc(C(=O)NCC(c2ccco2)N2CCc3ccccc32)cc1OC` (centres undefined) showed an activity change, negative = inhibition of -5.62%.
With `CC1CN(CCOc2ccccc2[N+](=O)[O-])CC(C)O1` (centres undefined) the activity change, negative = inhibition was -21.7%.
With `CCC(C)N1C(=O)S/C(=C/c2ccc(Sc3nc4ccccc4[nH]3)o2)C1=O` (centres undefined) the activity change, negative = inhibition was -91.5% (active).
In the case of `CC(C)(Oc1ccc(C2CC2(Cl)Cl)cc1)C(=O)O` (centres undefined), the activity change, negative = inhibition is reported as -0.36%.
`Cc1nc(CNS(=O)(=O)c2cc([N+](=O)[O-])ccc2C)cs1` showed an activity change, negative = inhibition of 17.1%.
In the case of `O=C(OCCN1CCOCC1)C1(c2ccccc2)CCCC1`, the activity change, negative = inhibition is reported as -35.5%.
In the case of `CCc1nnc(SCc2nc(-c3cccc(C)c3)oc2C)c2cc3sc(C)cc3n12`, the activity change, negative = inhibition is reported as 22.7%.
Compound `O=C(CNS(=O)(=O)c1ccc2ccccc2c1)Nc1ccc(F)c(F)c1F` has an activity change, negative = inhibition of 0%.
In the case of `COc1ccccc1CNc1ccc(-c2nc(-c3ccccc3C)no2)cc1[N+](=O)[O-]`, the activity change, negative = inhibition is reported as 3.35%.
In the case of `COc1ccc(CC(=O)Nc2nc(-c3ccc(F)c(F)c3)cs2)cc1OC`, the activity change, negative = inhibition is reported as -78.6% (active).
